Measured values as given in PubChem BioAssay (NCATS).
Inconclusive results are not listed. A number with no mark means an inactive call. Active and inactive are the calls of the source. The call rests on the fitted dose curve; in most records, active means well fitted inhibition curve with a large enough effect; inconclusive means small, poorly fitted or top-dose-only effect, or effect the other way; inactive means flat fitted curve, though single readings scatter.

What follows are molecules tested against ATP-dependent 6-phosphofructokinase (Trypanosoma brucei brucei) (UniProt O15648) (assay: qHTS Assay to Find Inhibitors of T. brucei phosphofructokinase: hit validation (AID 492961;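 further: luminescence reports ADP formed as PFK phosphorylates fructose-6-phosphate with ATP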)). Conditions: T. brucei PFK, ADP-Glo luminescence; series mostly up to 51.4 µM; activity change, negative = inhibition: at the top concentration.
Sequence of ATP-dependent 6-phosphofructokinase (Trypanosoma brucei brucei) (O15648 whole entry, looked up): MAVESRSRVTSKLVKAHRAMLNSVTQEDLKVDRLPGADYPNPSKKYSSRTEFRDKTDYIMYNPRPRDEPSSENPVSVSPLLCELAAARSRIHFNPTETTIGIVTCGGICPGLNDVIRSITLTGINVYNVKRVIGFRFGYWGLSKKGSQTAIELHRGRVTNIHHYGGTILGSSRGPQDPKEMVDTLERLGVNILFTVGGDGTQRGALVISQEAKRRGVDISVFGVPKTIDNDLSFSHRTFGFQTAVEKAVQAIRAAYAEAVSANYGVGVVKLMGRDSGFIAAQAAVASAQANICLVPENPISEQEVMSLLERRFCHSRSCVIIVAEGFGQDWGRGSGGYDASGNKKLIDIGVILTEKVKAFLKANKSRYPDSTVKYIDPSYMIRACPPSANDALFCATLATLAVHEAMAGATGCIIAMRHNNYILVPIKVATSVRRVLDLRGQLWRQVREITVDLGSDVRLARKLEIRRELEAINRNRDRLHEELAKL
Outline: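 PFK 1.25 nM, F6P 0.5 mM, ATP 0.1 mM, MgCl2 5 mM, 0.1 M TEA pH 8.0, Tween20 0.01%, BSA 0.1%; 45 min RT. ADP-Glo two-step detection, luminescence. qHTS titration; curve fitting with curve-class categorization.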
On the % scale 0 is the no-effect control and ±100 the full control effect.

SMILES	activity change, negative = inhibition	Potency
CCCOC(=O)c1ccccc1	-0.936%	
COc1ccc(S(=O)(=O)Nc2nnc(CC(C)C)s2)cc1		inactive
c1ccc(CN(CC2=NCCN2)c2ccccc2)cc1	4.52%	
O=C(O)COc1nn(Cc2ccccc2)c2ccccc12	-8.35%	
CCOC(=O)[C@H](CCc1ccccc1)N[C@@H](C)C(=O)N1C(=O)N(C)C[C@H]1C(=O)O	-4.97%	
CCOc1nc2cccc(C(=O)O)c2n1Cc1ccc(-c2ccccc2-c2nn[nH]n2)cc1	5.02%	
CC(C)(C)NCC(O)COc1ccc(NC(=O)NC2CCCCC2)cc1 (stereo unspecified)	-6.77%	
CCCCc1ncc(/C=C(\Cc2cccs2)C(=O)O)n1Cc1ccc(C(=O)O)cc1	-3.84%	
CC1(C)CO[C@@H](CC(=O)O)CN1	0.092%	
C[C@H](N)[C@H](O)c1cccc(O)c1	3.63% [at 24.3 µM]	
CCC(=O)Nc1ccc(O)cc1	-4.5%	
